# According to the supplement of paper PMC10105736:
# ± gives the standard deviation of the averaged measurements.
# Tests used:
# Experiment in all cases: MAPPIT interaction score (arbitrary units); higher = stronger binary interaction signal, active = hit call of the paper;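 active = MAPPIT score above the 99th percentile of random reference set scores in the same batch; inactive = at or below it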
# Tcs6 = conditions: MAPPIT configuration: N-N; pair source set: screen_2
# TfIIA-L = conditions: MAPPIT configuration: N-N; pair source set: screen_2
# THG = conditions: MAPPIT configuration: N-N; pair source set: screen_2
# Swt1 = conditions: MAPPIT configuration: N-N; pair source set: Finley_Y2H
# Su(var)2-10 = conditions: MAPPIT configuration: N-N; pair source set: DPIM
# Sod3 = conditions: MAPPIT configuration: N-N; pair source set: Lit-BS-16
# Ssrp = conditions: MAPPIT configuration: N-C; pair source set: Lit-BM-16
# Tgi = conditions: MAPPIT configuration: N-N; pair source set: Lit-BM-16
# yki = conditions: MAPPIT configuration: N-N; pair source set: Lit-BM-16
# Taf12 = conditions: MAPPIT configuration: N-N; pair source set: Curagen_low_conf
# Syp = conditions: MAPPIT configuration: N-N; pair source set: DPIM
# Sxl = conditions: MAPPIT configuration: N-N; pair source set: Lit-BM-16
# 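Note: HEK293T cells with Epo stimulation, STAT-responsive firefly luciferase reporter, fold induction versus unstimulated cells divided by the larger fold induction of two negative controls lacking either bait or prey.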
binder,measurement,setting,value
Tcs3 (protein) MVCALGIEGSANKIGIGIIRDGKVLANVRRTYITPPGEGFLPKETAKHHREAILGLVESSLKEAQLKSSDLDVICYTKGPGMAPPLLVGAIVARTLSLLWNIPLLGVNHCIGHIEMGRLITGAQNPTVLYVSGGNTQVIAYSNKRYRIFGETIDIAVGNCLDRFARIIKLSNDPSPGYNIEQLAKSSNRYIKLPYVVKGMDVSFSGILSYIEDLAEPGKRQNKRKKPQEEEVNNYSQADLCYSLQETIFAMLVEITERAMAHCGSNEVLIVGGVGCNERLQEMMRIMCEERGGKLFATDERYCIDNGLMIAHAGAEMFRSGTRMPFEESYVTQRFRTDEVLVSWRDD,MAPPIT interaction score,Tcs6,1.93 (inactive)
TfIIA-S-2 (protein) MNYQHYRATTLGRTLQDTLDEMMERGDITKKIANLVLLRYDKSISTALKDHGTSNMSFTAERLETFRCCDNVWTLILKDAEFREDQHSLKVDVVKIVACLGTDNGNE,MAPPIT interaction score,TfIIA-L,3.17 ± 3.8
snf (protein) MEMLPNQTIYINNLNEKIKKEELKKSLYAIFSQFGQILDIVALKTLKMRGQAFVIFKEIGSASNALRTMQGFPFYDKPMQIAYSKSDSDIVAKIKGTFKERPKKVKPPKPAPGTDEKKDKKKKPSSAENSNPNAQTEQPPNQILFLTNLPEETNEMMLSMLFNQFPGFKEVRLVPNRHDIAFVEFTTELQSNAAKEALQGFKITPTHAMKITFAKK,MAPPIT interaction score,THG,0.333 (inactive)
Zpr1 (protein) MSTVSDPNSSNPPESAGNIRPEPIFREINAEQTDEIVEVESACMNCFETGVTRLLPTKIPFFREVVLMSFKCDHCGHINNEMQSASEIQKSGIRIELRVQSVADLNRRVVRSDNSSISIPEIELEIPVQSQKGEVTTVEGIIERTIAGLSQDQEKRRIDHPETAASIEKYIERLHRLKEVTTPFQVLLEDISGNSFIENPLAPAADPQLKTSYFTRSQQQNEQLGLYEQNHEEQHLLKPIAEDSWPIENLHGEVLQFPTNCPSCQAPCETNMKLTNIPHFKEVVIMATVCGACGHKTNEVKSGGGVEAQGVRFRVQIASREDLTRDVLKSETCSMSIPELDLEVGPHALCGRFTTVEGLLVAMRDQLDGTLFHDSADDATKQQMQRFLDTFEDVMNLKRVITLVLEDPAGNTYVQSLSDDDSEPDDKLTVERYDRSYEDNEDLGLNDMKTEGYEEKA,MAPPIT interaction score,Swt1,-0.39 (inactive)
Calr (protein) MMWCKTVIVLLATVGFISAEVYLKENFDNENWEDTWIYSKHPGKEFGKFVLTPGTFYNDAEADKGIQTSQDARFYAASRKFDGFSNEDKPLVVQFSVKHEQNIDCGGGYVKLFDCSLDQTDMHGESPYEIMFGPDICGPGTKKVHVIFSYKGKNHLISKDIRCKDDVYTHFYTLIVRPDNTYEVLIDNEKVESGNLEDDWDFLAPKKIKDPTATKPEDWDDRATIPDPDDKKPEDWDKPEHIPDPDATKPEDWDDEMDGEWEPPMIDNPEFKGEWQPKQLDNPNYKGAWEHPEIANPEYVPDDKLYLRKEICTLGFDLWQVKSGTIFDNVLITDDVELAAKAAAEVKNTQAGEKKMKEAQDEVQRKKDEEEAKKASDKDDEDEDDDDEEKDDESKQDKDQSEHDEL,MAPPIT interaction score,Su(var)2-10,1.1 (inactive)
noc (protein) MVVLEGGGGVVTIGNNQYLQPDYLAPLPTTMDAKKSPLALLAQTCSQIGADSSAVKPLLAMDKNKTKPGACSSSSNSSSSSGSAEISAAKSPSGQAKSPKSSTPISSTATSASLSNTSTGEIKLAFKPYETNVLSHQNQNSFKSSSSLDAEPTRPSSKNSSSAQERVPSRSKSNATPTDGGKAEISAHDSSSSRKTVSPSGSSQRGASPIVRSGMEVLNNANGTAQHPKEMSSMAAAAAAAAAAYKAAGPYGLNPLSALCCPPGMEQHANPAFRPPFAGGFSHHHAAMLAVAANGGYPGGAPGGGPAGQPNPYISYQRIKTPAGGEAIVPVCKDPYCQGCPYSAHTQQMLMGAPCPAGCTQCEHQKYGLAMASAAGLPPAHPYSQAAAAAAANAAAARSAPYVCSWVVGDAYCGKRFQTSDELFSHLRTHTGNLSDPAAAAAALAQSQAQSLLGTLFPPSALRAGYPTPPLSPMSAAAAAARYHPYAKPPPGALAGGPSPFGAAGAFNPAAAAAAAALGPYYSPYAMYGQRMGAAHQ,MAPPIT interaction score,Sod3,0.758 (inactive)
dre4 (protein) MSSFVLDKEAFVRRVKRLYTEWRAPSIGHDDALRNLDCIMSIVGVEEDVMYSKSMALQLWLLGYELTDTISVFCSDAVYFLTSKKKIEFLKQTQNITEEGFPEINLLVRDRTDKDQGNFEKLIKALQNSKKGKRLGVFAKDAYPGEFSEAWKKSLTASKFEHVDISTIIAYLMCPKDESEINNIRKASLVSMDIFNKYLKDEIMDIIDSDRKVKHNKLSDGCEAAIGEKKYTSGLDPRLLDMAYPPIIQSGGAYSLKFSAVADKNPLHFGVIVCSLGARYKSYCSNISRTFLVNPTEAMQENYTFLVSVQEEILKLLVPGTKLCDVYEKTLDFVKKEKPSMVDNLPKSFGFAMGLEFRENSIVIGPKCQALLKKNMVFNLHVGISNLTNPEATDKEGKNYALFIGDTVLVGEQSPASVMTPSKKKIKNVGIFIKDDSDEEDVDDKKTAKEDQGTEILGRSKRNAVLESKLRNEINTEEKRKEHQRELAQQLNERAKDRLARQGNSKEVEKVRKNTVSYKSISQMPREPEVKELKLYVDKKYETVIMPVFGIQVPFHISTIKNISQSVEGEYTYLRINFFHPGATMGRNEGGLYPQPEATFVKEVTYRSSNVKEHGEVGAPSANLNNAFRLIKEVQKRFKTREAEEREKEDLVKQDTLILSQNKGNPKLKDLYIRPNIVTKRMTGSLEAHSNGFRYISVRGDKVDILYNNIKSAFFQPCDGEMIILLHFHLKYAIMFGKKKHVDVQFYTEVGEITTDLGKHQHMHDRDDLAAEQAERELRHKLKTAFKSFCEKVETMTKSVVEFDTPFRELGFPGAPFRSTVTLQPTSGSLVNLTEWPPFVITLDDVELVHFERVQFHLRNFDMIFVFKEYNKKVAMVNAIPMNMLDHVKEWLNSCDIRYSEGVQSLNWQKIMKTITDDPEGFFEQGGWTFLDPESGSEGENETAESEEDEAYNPTDAESDEESDEDSEYSEASEDSEESDEDLGSDEESGKDWSDLEREAAEEDRNHDYAADDKPRNGKFDSKKHGKSSKHSPSKSSKDKYNSRDKHHSSSSSGNKSSSKDKDRKRSRDDSRDNGHKSKKSRH,MAPPIT interaction score,Ssrp,0.759 (inactive)
sd (protein) MKNITSSSTCSTGLLQLQNNLSCSELEVAEKTEQQAVGPGTIPSPWTPVNAGPPGALGSADTNGSMVDSKNLDVGDMSDDEKDLSSADAEGVWSPDIEQSFQEALSIYPPCGRRKIILSDEGKMYGRNELIARYIKLRTGKTRTRKQVSSHIQVLARRKLREIQAKIKVQFWQPGLQPSTSQDFYDYSIKPFPQPPYPAGKTSTAVSGDETGIPPSQLPWEGRAIATHKFRLLEFTAFMEIQRDEIYHRHLFVQLGGKPSFSDPLLETVDIRQIFDKFPEKSGGLKDLYEKGPQNAFYLVKCWADLNTDLTTGSETGDFYGVTSQYESNENVVLVCSTIVCSFGKQVVEKVESEYSRLENNRYVYRIQRSPMCEYMINFIQKLKNLPERYMMNSVLENFTILQVMRARETQETLLCIAYVFEVAAQNSGTTHHIYRLIKE,MAPPIT interaction score,Tgi,0.163 (inactive)
same,MAPPIT interaction score,yki,0.822 (inactive)
CtsF (protein) MRLFAAATVALVLLLGQAAGEELAEERAGQAQGDAESTESSETTTDQAVSEPPITLVHVLNPGEREYLSPNLIGVQNIAMTFLPLSMNFVNIIDAFREITAGVRYEILLNALDTKAIQPAEADIVCRLVILEKPWLRTQWGDKHRELVTSNCTDPAVNSVAGDPAEKARLLNEKYVHRSRRSANDILGRHKPYDEEAAKAQLQKSLDKLTAGEGPHYKIVKVYSASRQVDSGILTRIDADLIDGSEEQHRCIVDIWTKVWVRKDEHEITFKCRNQPVVQARHTRSVEWAEKKTHKKHSHRFDKVDHLFYKFQVRFGRRYVSTAERQMRLRIFRQNLKTIEELNANEMGSAKYGITEFADMTSSEYKERTGLWQRDEAKATGGSAAVVPAYHGELPKEFDWRQKDAVTQVKNQGSCGSCWAFSVTGNIEGLYAVKTGELKEFSEQELLDCDTTDSACNGGLMDNAYKAIKDIGGLEYEAEYPYKAKKNQCHFNRTLSHVQVAGFVDLPKGNETAMQEWLLANGPISIGINANAMQFYRGGVSHPWKALCSKKNLDHGVLVVGYGVSDYPNFHKTLPYWIVKNSWGPRWGEQGYYRVYRGDNTCGVSEMATSAVLA,MAPPIT interaction score,Taf12,0.31 (inactive)
grass (protein) MMIASSLAVLYGIAIVSSMGVQSARADYADDCTTPDGDQGQCMPFSSCRTIEERLTEAQKAGQKVPADYASYLQKALCGEFNGVRHFCCPSANIQHNSKVMSLFKDENFDCGNFLSQRVSNGYEVKLSSRPWMALLRYQQFGESRFLCGGAMISERYILTAAHCVHGLQNDLYEIRLGEHRISTEEDCRQQGRKKKCAPPVVNVGIEKHLIHEKYDARHIMHDIALLKLNRSVPFQKHIKPICLPITDELKEKAEQISTYFVTGWGTTENGSSSDVLLQANVPLQPRSACSQAYRRAVPLSQLCVGGGDLQDSCKGDSGGPLQAPAQYLGEYAPKMVEFGIVSQGVVTCGQISLPGLYTNVGEYVQWITDTMASNGL,MAPPIT interaction score,Syp,-0.0477 (inactive)
Unr (protein) MNTQSKVYRTGEEIYDNLPCDSYFNMNAIRNLGIPTTFPTIGTFTLDSTTLGLQPQGQGPSPQQQQHQQQQQQQQQQHQQNMHHHQHQQQHMQQQQQQQQHQQQHQQQQHQQQQQHQQQQQQQQQHPTIGMFDANEVNDVIQNPPQIGVFQSNSVLTNGAGSGSSIFGSQSSNSSAAAADPSQTTRETGIIEKLLHSYGFIQCCERQARLFFHFSQFSGNIDHLKIGDPVEFEMTYDRRTGKPIASQVSKIAPEVVLSEERVTGTVTTELRTDSANNVLNSSETTGRISYENRGECFFLPYTKDDVEGNVNLRAGDKVSFQIATNQRGNLGACHIRLENPAQPVKYRGVVCSMKESFGFIERADVVKEIFFHFSEAEGNVELRPGDDVEFTIQTRSSASVPPQGREFACNITRLAPGSVIFEDVDSTVYKGQVLKSLDRNNPVRQNNDPLPGRIRYRALDYSEVEVPFGDKDQKGDFTLRHGDWVQFLLATDRRDQLQRATSIALLDETFKVSGEKREQGTIASLKEGFGFLRCVERQARLFFHFTEVLDTSREIDINDEVEFTVIQEPGLAYNNSRLQAIRIKHLPPNSVQFETLVASNIEGCVTREAPKSPIKSQDRVEGGVITYEHADVKKTIMYFLKDCEKPPRIGERVRFDIYMVKRNKECIAVNVQQVSLHQQQQQQQQQLHLNQSNAGANINQNDQLGGLSNGISSSSSNASLQNGYVMHGSPGGSTSSVGSNNPVHLDEFKMENNNHAGSDAGQVYRGFIAVMKENFGFIETLSHDEEVFFHFSNYMGNPNWLELGQEVEYTLARNGNTSVSGNCLPAENVRMLPKNSIPQPAVLETTHNGVVARPLRCINPDQQEYAGLIEILDELRTTVISQHEFGITSLVNKRDLLQKGDLVSFRIDESGRAACVNAVRQKKRATVDSIKGQFGFLNFEVEDGKKLFFHMSEVQGNTVALHPGDTVEFSVVTNQRNGKSSACNVLKINDRPDRLISRLKLNGDDTVPRLILIRAPKGPQGKGFSVLARHPRIPGNLVE,MAPPIT interaction score,Sxl,1.51 (inactive)
